From PubChem
cardiac RTF act: increases calcium sensitivity of human cardiac regulated thin filaments; P19429+P45379; IANBD-labeled TnC RTF fluorescence at EC20 calcium; 0% EC20 calcium, 100% full calcium; activation, % at 7.2 µM; actives 0.24% (n = 340,000);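 active means activation above the mean over all tested compounds plus 3 SD, cut at about 30% in these data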;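 further: rise in fluorescence read as greater calcium sensitivity of cardiac thin filaments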
E coli Lon inh: inhibitors of E. coli Lon protease; P0A9M0; purified E. coli Lon protease, fluorescence polarization; inhibition, % at 7.94 µM; actives 0.42% (n = 360,000); in the data active means inhibition above about 13%, passing the limit was not always enough;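 further: 0% = enzyme with probe and DMSO and 100% = no enzyme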
Target sequence (P0A9M0 whole entry, looked up): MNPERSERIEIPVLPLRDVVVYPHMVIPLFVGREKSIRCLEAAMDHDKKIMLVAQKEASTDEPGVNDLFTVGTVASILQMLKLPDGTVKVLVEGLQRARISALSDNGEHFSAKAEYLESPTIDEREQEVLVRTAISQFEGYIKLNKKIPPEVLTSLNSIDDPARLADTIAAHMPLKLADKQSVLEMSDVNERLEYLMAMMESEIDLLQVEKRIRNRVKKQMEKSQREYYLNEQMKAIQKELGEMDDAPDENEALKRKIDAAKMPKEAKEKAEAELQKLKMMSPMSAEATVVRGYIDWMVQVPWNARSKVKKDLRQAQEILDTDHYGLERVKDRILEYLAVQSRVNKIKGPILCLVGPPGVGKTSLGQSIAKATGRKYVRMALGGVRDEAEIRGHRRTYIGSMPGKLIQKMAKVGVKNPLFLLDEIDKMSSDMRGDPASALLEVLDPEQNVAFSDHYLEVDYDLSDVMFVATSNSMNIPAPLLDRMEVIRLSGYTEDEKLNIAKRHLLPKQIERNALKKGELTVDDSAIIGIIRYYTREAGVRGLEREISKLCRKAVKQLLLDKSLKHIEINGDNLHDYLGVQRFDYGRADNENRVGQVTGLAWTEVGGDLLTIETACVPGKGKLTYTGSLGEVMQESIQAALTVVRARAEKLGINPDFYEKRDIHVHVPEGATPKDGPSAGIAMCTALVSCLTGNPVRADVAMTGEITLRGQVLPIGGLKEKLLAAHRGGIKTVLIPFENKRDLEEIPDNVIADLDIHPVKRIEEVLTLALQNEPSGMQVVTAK
RTF Ca sens inh: cardiac RTF calcium desensitization. AID 493244. IANBD-labeled cardiac RTF, Ca2+ fluorescence. actives 0.12% (n = 340,000). inhibition, % at 7.15 µM. P19429+P45379;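 active means inhibition above the mean inhibition of all tested compounds plus 3 SD, cut at about 17% in these data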;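 further: assay run at fixed EC70 calcium of 1.6 mM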
C-LANA FP: KSHV C-LANA DNA binding inhibition; inhibition, % at 9 µM; actives 0.078% (n = 340,000); MBP-C-LANA/FAM-LBS DNA binding, fluorescence polarization;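 active means highest replicate inhibition at or above 60% at 9 µM, even if other replicates fall short; inactive means all replicates below 60% inhibition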;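 further: 0% = neutral control wells and 100% = 4 µM acridine orange control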
Keap1-Nrf2 PPI: Keap1-Nrf2 (human) interaction inhibition. Q14145. Keap1 Kelch-Nrf2 peptide fluorescence polarization, 1536-well. inhibition, % at 9.4 µM. actives 0.15% (n = 340,000); in the data active means inhibition above about 12%;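 further: human Keap1 Kelch domain with fluorescein labeled Nrf2 9mer peptide probe; 0% = neutral control wells and 100% = peptide positive control; higher means more block of Keap1 binding to Nrf2 peptide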
Active calls of the source: *. Only some compounds are listed: those with a hit (about 0.74% of all), similar ones and a draw of the others.

Results for COc1cc(OC)c(OC)cc1/C=C/C(=O)c1ccc(NS(=O)(=O)c2ccc(C)cc2)cc1 ?
cardiac RTF act: 34.9*; E coli Lon inh: -97.3; RTF Ca sens inh: -28.6; C-LANA FP: 0.1; Keap1-Nrf2 PPI: -5.3

How did Cc1ccc(N2C(=O)[C@@H]3[C@H](C2=O)C2CCCN2[C@@H]3C(=O)c2ccccc2)cc1 (some centres not stated) do in these assays?
cardiac RTF act: 31.3*; E coli Lon inh: 21.6; RTF Ca sens inh: -22.8; C-LANA FP: 10.2; Keap1-Nrf2 PPI: -1.9

What do the screens show for `COc1ccc(C(O)c2nc(-c3cccc4cccnc34)cs2)cc1` (configuration not stated)?
E coli Lon inh: -8.1

How did CC1(C)CC(NC(=S)Nc2ccc(S(N)(=O)=O)cc2)CC(C)(C)N1 do in these assays?
cardiac RTF act: 6.3; E coli Lon inh: 4.1; RTF Ca sens inh: -1.9; C-LANA FP: -0.9; Keap1-Nrf2 PPI: -5.2

Results for COc1ccc(CCN2C(=O)CCC3=C2CCCC3=O)cc1OC ?
E coli Lon inh: 2.4

Results for Cc1ccc(N=Nc2c(O)[nH]c3ccc(F)cc23)cc1 ?
cardiac RTF act: 74.6*; E coli Lon inh: -138.5; RTF Ca sens inh: -87.7; C-LANA FP: 41.4; Keap1-Nrf2 PPI: -6.6

Results for COC(=O)c1cc(NC(=O)c2ccccc2)c(=O)oc1/C=C/Nc1ccc(Oc2ccccc2)cc1 ?
cardiac RTF act: 112.9*; E coli Lon inh: -205.1; RTF Ca sens inh: -253.7; C-LANA FP: 9.5; Keap1-Nrf2 PPI: -190.3

Results for CCCCNC(=O)COC(=O)c1c2c(nc3ccccc13)/C(=C\c1cccs1)CC2 ?
cardiac RTF act: 36.6*; E coli Lon inh: -57.6; RTF Ca sens inh: -10.5; C-LANA FP: 2.6; Keap1-Nrf2 PPI: -3.7

What do the screens show for `Cc1ccc(N=Cc2sc(O)c3ccccc23)c(C)c1`?
cardiac RTF act: 49.3*; E coli Lon inh: 9.6; RTF Ca sens inh: -14.9; C-LANA FP: 0.4; Keap1-Nrf2 PPI: -6.9

Results for C=CCN1C=CC(=CC=C(C#N)C#N)C=C1 ?
cardiac RTF act: 44.3*; E coli Lon inh: -437.1; RTF Ca sens inh: -46.1; C-LANA FP: -30.0; Keap1-Nrf2 PPI: -117.5

How did COc1cc2c(cc1[N+](=O)[O-])-c1ccccc1C2 do in these assays?
cardiac RTF act: 125.5*; E coli Lon inh: -6.5; RTF Ca sens inh: -65.5; C-LANA FP: 0.0; Keap1-Nrf2 PPI: 0.6

Results for O=c1c2ccccc2sn1-c1ccccc1 ?
cardiac RTF act: -5.7; E coli Lon inh: 16.8; RTF Ca sens inh: -9.3; C-LANA FP: -2.1; Keap1-Nrf2 PPI: -88.1

Results for CC(C)(C)c1ccc(C(=O)n2cnc3ccccc32)cc1 ?
cardiac RTF act: 49.6*; E coli Lon inh: 6.4; RTF Ca sens inh: -1.1; C-LANA FP: 7.3; Keap1-Nrf2 PPI: -3.6

How did Cc1nc(N2CCN(S(=O)(=O)c3cccs3)CC2)c2c(-c3ccccc3)c(C)sc2n1 do in these assays?
E coli Lon inh: -6.8

How did CCOc1ccc(NS(=O)(=O)c2ccc(C)c(C(=O)NCCCn3ccnc3)c2)cc1 do in these assays?
cardiac RTF act: -2.6; E coli Lon inh: -2.0; RTF Ca sens inh: 2.0; C-LANA FP: -0.4; Keap1-Nrf2 PPI: 1.7

Results for O=C(NN=Cc1c(O)ccc2ccccc12)c1ccncc1 ?
cardiac RTF act: 31.3*; E coli Lon inh: inactive; RTF Ca sens inh: -49.4; C-LANA FP: -6.5; Keap1-Nrf2 PPI: -14.2

What do the screens show for `O=C(O)CCCN1C(=O)/C(=C\c2ccccc2OCc2ccccc2)SC1=S`?
cardiac RTF act: -3.1; E coli Lon inh: 7.8; RTF Ca sens inh: 4.1; C-LANA FP: 1.5; Keap1-Nrf2 PPI: -0.7

Results for N#C/C(=C\c1ccc(O)cc1)C(=O)NCc1ccccc1 ?
cardiac RTF act: 1.4; E coli Lon inh: 8.1; RTF Ca sens inh: -0.6; C-LANA FP: -0.2; Keap1-Nrf2 PPI: -1.8

What do the screens show for `COC(=O)C1=C(C)NC(=O)CC1c1ccccc1` (configuration not stated)?
cardiac RTF act: 0.2; E coli Lon inh: -1.4; RTF Ca sens inh: -0.1; C-LANA FP: 1.5; Keap1-Nrf2 PPI: 4.3

Results for Cc1cc(/C=C2\SC(=S)N(Cc3ccco3)C2=O)c(C)n1-c1cccnc1 ?
cardiac RTF act: 89.0*; E coli Lon inh: -152.4; RTF Ca sens inh: -85.6; C-LANA FP: 7.2; Keap1-Nrf2 PPI: -3.0

Results for CCOc1ccccc1-c1c2cc(O)c(=O)cc-2oc2cc(O)c(O)cc12 ?
cardiac RTF act: active; E coli Lon inh: 175.8*; RTF Ca sens inh: inactive; C-LANA FP: 157.7*; Keap1-Nrf2 PPI: active

How did CCN(CC)c1ccc2cc(C(=O)NCc3ccc(F)cc3)c(=N)oc2c1 do in these assays?
cardiac RTF act: 266.6*; E coli Lon inh: -20.3; RTF Ca sens inh: -81.5; C-LANA FP: -24.9; Keap1-Nrf2 PPI: -240.7

What do the screens show for `COC(=O)c1ccc(CN2C(=O)c3ccccc3C2=O)cc1`?
cardiac RTF act: -0.9; E coli Lon inh: -2.6; RTF Ca sens inh: -2.6; C-LANA FP: -1.2; Keap1-Nrf2 PPI: 1.6

Results for CCN(CC)c1ccc(/C=C/C(=O)c2ccc(Br)cc2)cc1 ?
cardiac RTF act: 475.9*; E coli Lon inh: -436.2; RTF Ca sens inh: inactive; C-LANA FP: 2.0; Keap1-Nrf2 PPI: -18.8

What do the screens show for `O=C1/C(=C\c2ccco2)SC(=S)N1c1ccc(O)cc1`?
cardiac RTF act: 0.1; E coli Lon inh: -22.5; RTF Ca sens inh: -9.2; C-LANA FP: 1.3; Keap1-Nrf2 PPI: 1.0

What do the screens show for `CCOc1ccc(N(C)c2ccc(/C=C3/SC(=S)NC3=O)cc2)cc1`?
cardiac RTF act: 44.7*; E coli Lon inh: -120.6; RTF Ca sens inh: -58.5; C-LANA FP: -2.3; Keap1-Nrf2 PPI: -5.2

What do the screens show for `Cc1ccc(/C=C2/NC(=O)N(Cc3ccccc3F)C2=O)s1`?
cardiac RTF act: 34.5*; E coli Lon inh: -50.9; RTF Ca sens inh: -72.1; C-LANA FP: 16.0; Keap1-Nrf2 PPI: -1.3

How did CCOC(=O)[C@]12CCC=C1N(Cc1ccccc1)C(=O)[C@H](CC(=O)NCc1cccc(C(F)(F)F)c1)C2 do in these assays?
E coli Lon inh: -2.3

Results for Cc1cc(C)nc(SCc2ccc(C(=O)NN=C3CCCC3)cc2)n1 ?
cardiac RTF act: 2.8; E coli Lon inh: 1.3; RTF Ca sens inh: -8.7; C-LANA FP: 0.4; Keap1-Nrf2 PPI: -5.2

Results for C[C@H]1CN([C@@H](C)CO)S(=O)(=O)c2ccc(C#Cc3ccccn3)cc2O[C@@H]1CN(C)C(=O)C1CC1 ?
E coli Lon inh: 11.0

Results for CCCc1ccc(C(O)c2ncc(-c3ccccc3F)[nH]2)cc1 (configuration not stated) ?
E coli Lon inh: 4.2
